PubChem BioAssay (Tox21)
Results filed as inconclusive are left out. Unmarked numbers belong to inactive results. Activity calls are given as the source filed them. Calls follow the shape of the dose curve; as a rule, active = well fitted cell-killing curve with a large enough effect in the repeat runs; inconclusive = weak or mixed curves, or effect the other way; inactive = flat fitted curve, though single readings scatter.

experiment: cAMP Responsive Elements (CRE) small molecule agonists, cell-based qHTS assay: qHTS cell viability counter screen (AID 2060914); conditions: CRE-bla HEK293T viability, CellTiter-Glo luminescence, 5 h; series mostly up to 92.4 µM; activity change, negative = cytotoxicity: at the top concentration; also: nearly all actives have a fitted effect of over 50% in size
In short: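 Cytotoxicity was measured as ATP luminescence (CellTiter-Glo, 30 min at room temperature) in the same wells as the CRE-bla FRET read-out. HEK293T CRE-bla cells had 3 h compound exposure at 37C/5% CO2.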
% is scaled to controls: 0 for no effect and ±100 for the full control effect; potency is read from the fitted curve at half-maximal effect.

| SMILES | activity change, negative = cytotoxicity | Potency |
| --- | --- | --- |
| CCOc1cccc(N)c1 | 3.39% |  |
| CC(=O)[C@H]1CC[C@H]2[C@@H]3C=CC4=CC(=O)CC[C@@]4(C)[C@@H]3CC[C@]12C | -5.21% [at 42.5 µM] |  |
| Brc1nc2ccccc2s1 |  | inactive |
| CCCCCCCCOC(=O)c1ccc(O)cc1 |  | inactive |
| NS(=O)(=O)c1cc(-c2nn[nH]n2)c(NCc2cccs2)cc1Cl | 4.16% [at 42.5 µM] |  |
| CCCOc1ccc(C(=O)OCCN(CC)CC)cc1N | 3.16% [at 42.5 µM] |  |
| CCCCCCCCc1ccc(S(=O)(=O)O)cc1 | -8.86% |  |
| CN1CCN(CC(=O)N2c3ccccc3C(=O)Nc3cccnc32)CC1 | 0.984% [at 8.39 µM] |  |
| Oc1cc2c(cc1O)[C@H]1c3ccc(O)c(O)c3OC[C@@]1(O)C2 | 13.2% |  |
| Nc1ccc2cc3ccccc3cc2c1 |  | inactive |
| C[Si](NC1CCCCC1)(NC1CCCCC1)NC1CCCCC1 | -11.9% |  |
| COC[C@H](c1ccc(C(F)(F)F)cc1)N1CCN(C2(C)CCN(C(=O)c3c(C)ncnc3C)CC2)C[C@H]1C | -2.57% [at 42.5 µM] |  |
| CC(COc1ccc(C(C)(C)C)cc1)OS(=O)OCCCl (centres undefined) | 23.7% |  |
| CC(=O)O[C@]1(C(C)=O)CC[C@H]2[C@@H]3C[C@H](C)C4=CC(=O)CC[C@]4(C)[C@H]3CC[C@@]21C | -12.7% [at 42.5 µM] |  |
| O=C(c1ccc(Cl)cc1)c1ccc(Cl)cc1 | 6.67% |  |
| CC(C)(C)CC(C)(C)c1ccc(O)c(-n2nc3ccccc3n2)c1 |  | 9.69 µM (active) |
| C[C@H](CCC(=O)O)[C@H]1CC[C@H]2[C@@H]3C(=O)C[C@@H]4CC(=O)CC[C@]4(C)[C@H]3CC(=O)[C@]12C | -1.36% [at 42.5 µM] |  |
| FC(F)(F)C(F)(F)C(F)(F)C(F)(F)CCI | -0.634% [at 42.5 µM] |  |
| CO[C@@]1(NC(=O)Cc2cccs2)C(=O)N2C(C(=O)O)=C(COC(N)=O)CS[C@@H]21 | -6.27% [at 42.5 µM] |  |
| COc1cccc(Br)c1 | -5.18% |  |

| SMILES | activity change, negative = cytotoxicity | Potency |
| --- | --- | --- |
| CCN(Cc1cccc(S(=O)(=O)O)c1)c1ccc(C(=C2C=CC(=[N+](CC)Cc3cccc(S(=O)(=O)[O-])c3)C=C2)c2ccccc2)cc1 | 17.3% [at 42.5 µM] |  |
| Brc1ccc(Br)c(Br)c1 |  | inactive |
| CN[C@@H]1[C@@H](O)[C@@H](O[C@@H]2[C@H](O)[C@H](O[C@H]3OC(CN)=CC[C@H]3N)[C@@H](N)C[C@H]2N)OCC1(C)O (some centres undefined) | -0.73% [at 42.5 µM] |  |
| CCOc1ccc2ccccc2c1C(=O)N[C@@H]1C(=O)N2[C@@H]1SC(C)(C)[C@@H]2C(=O)O | 8.26% [at 42.5 µM] |  |
| CC[C@]1(O)C[C@H]2CN(CCc3c([nH]c4ccccc34)[C@@](C(=O)OC)(c3cc4c(cc3OC)N(C=O)[C@H]3[C@@](O)(C(=O)OC)[C@H](OC(C)=O)[C@]5(CC)C=CCN6CC[C@]43[C@@H]65)C2)C1 | 12.6% [at 42.5 µM] |  |
| CC1=C(CC(=O)O)c2cc(F)ccc2/C1=C\c1ccc(S(C)(=O)=O)cc1 | -6.31% [at 42.5 µM] |  |
| CC(C)C[C@@H](N)C(=O)O | -6.51% [at 18.9 µM] |  |
| CC(C)C[C@H](NC(=O)OCC1c2ccccc2-c2ccccc21)C(=O)O | -1.34% |  |
| O=Cc1cccc(Br)c1 | 4.5% |  |
| C/C=C/C=N/NC(=O)c1ccncc1 | 7.37% [at 42.5 µM] |  |
| Clc1cc(Cl)cc(Cl)c1 | -1.63% |  |
| Cc1ccc(O)c(C(=O)c2ccccc2)c1 | -14.2% |  |
| CCCC1CCC(=O)O1 (centres undefined) | 8.34% |  |
| C/C=C/C=C/CCCCCCCO | 5.93% |  |
| OCCN1CCNCC1 |  | inactive |
| C=C(C)C(=O)OCCN(CC)CC | -2.53% |  |
| CC1=NC(C)OC1C (centres undefined) | -9.76% |  |
| CN(C)[C@@H](CCOc1cccc2ccccc12)c1ccccc1 | 2.58% [at 42.5 µM] |  |
| Nc1ccc([N+](=O)[O-])c(C(F)(F)F)c1 | 0.684% [at 42.5 µM] |  |
